One assay deals with Klebsiella pneumoniae. As to conditions: Concentration 32 ug.mL-1;; ASSAY_TEST Inhibition of Bacterial Growth; detection method Absorption (OD600); MEDIA CAMHB; plate type 384well; NBS; CORNING #3640; time 18 hr.
The subject of a further assay is Candida albicans. As to conditions: Concentration 32 ug.mL-1; ASSAY_TEST Inhibition of Fungal Growth; detection method Absorption (OD530).
For another assay, the system named is Cryptococcus neoformans. Conditions: Concentration 32 ug.mL-1; ASSAY_TEST Inhibition of Fungal Growth; detection method Resazurin; Absorption (OD600-OD570); plate type 384well; NBS; CORNING #3640.

Potency and affinity values are given separately.

On to `Cc1ccc(-n2ccn3c(SCC(N)=O)nnc3c2=O)cc1C`, for which the Inhibition with Klebsiella pneumoniae was 20.66%; in the assay on Candida albicans, 1.07%; in the assay with Cryptococcus neoformans, -10.4%.
The corresponding values for `COc1ccc(-c2cc3c4nn(CC(=O)Nc5c(C)cccc5C)c(=O)n4ccn3n2)cc1` are 9.85%, 7.22% and -19.98%.
On the same counts, the results for `COC(=O)c1ccc(NC(=O)Cn2nc3nc(N4CCCCCC4)ccn3c2=O)cc1` are 12.29%, 5.24% and -8.37%.
The corresponding values for `CCC(Sc1nnc2c(=O)n(-c3cccc(OC)c3)ccn12)C(=O)Nc1cc(OC)ccc1OC` (configuration not stated) are 1.63%, 1.95% and -10.37%.
`C=Cc1ccc(CSc2nnc3c(=O)n(-c4ccc(F)cc4)ccn23)cc1`: the results for the Inhibition in the assay on Klebsiella pneumoniae, in the assay with Candida albicans and in the assay with Cryptococcus neoformans were 9.66%, 4.46% and -8.26%, respectively.
On the same counts, the results for `O=C(Cn1nc2nc(Nc3ccc(F)cc3)ccn2c1=O)Nc1ccc(F)cc1` are 8.54%, 3.4% and -2.56%.
The corresponding values for `CCc1ccc(NC(=O)Cn2nc3n(Cc4cccs4)c(=O)c4sccc4n3c2=O)cc1` are 9.1%, 35.62% and -2.93%.
On the same counts, the results for `O=C(Cn1nc2c(Oc3ccccc3)nccn2c1=O)Nc1ccc2c(c1)OCO2` are 4.55%, 2.95% and -10%.
Consider `COc1ccc(N2CCN(C(=O)Cn3nc4c(Oc5ccccc5)nccn4c3=O)CC2)cc1`, for which the values for the Inhibition in the assay on Klebsiella pneumoniae, in the assay with Candida albicans and in the assay with Cryptococcus neoformans were 15.08%, 1.75% and -7.66%, respectively.
With `COc1ccc(OC)c(NC(=O)Cn2nc3c4cc(-c5ccc(C)c(C)c5)nn4ccn3c2=O)c1`, the Inhibition is 5.66% in the assay on Klebsiella pneumoniae, 5.32% in the assay on Candida albicans and -22.06% in the assay with Cryptococcus neoformans.
For `CC(C)c1ccc(NC(=O)CSc2nc3ccccc3n3cnnc23)cc1`, the results for the Inhibition in the assay on Klebsiella pneumoniae, with Candida albicans and in the assay with Cryptococcus neoformans were 3.82%, 7.46% and -15.4%, respectively.
Regarding `COc1ccc(CNC(=O)CSc2nnc3c4cc(-c5ccc(OC)cc5)nn4ccn23)cc1`, the Inhibition is listed as -0.91% with Klebsiella pneumoniae, 1.93% in the assay on Candida albicans and -6.67% in the assay on Cryptococcus neoformans.
As to `COc1ccc(CNC(=O)Cn2nc3c(SCc4ccc(Cl)cc4)nccn3c2=O)cc1`, the figures for the Inhibition in the assay on Klebsiella pneumoniae, in the assay with Candida albicans and with Cryptococcus neoformans were 2.51%, 1.91% and -11.5%, respectively.
The corresponding values for `CCCCc1ccc(NC(=O)Cn2nc3c(N4CCN(c5ccccc5C)CC4)nccn3c2=O)cc1` are -4.55%, 48.6% and -6.75%.
The corresponding values for `Cc1cc2nn(CC(=O)Nc3ccc(F)c(F)c3)c(=O)n2c(Nc2ccc(C)c(F)c2)n1` are 13.08%, 3.82% and -7.92%.
Consider `COc1ccc(CNC(=O)Cn2nc3c(N4CCOCC4)nccn3c2=O)cc1`, for which the results for the Inhibition with Klebsiella pneumoniae, in the assay on Candida albicans and in the assay on Cryptococcus neoformans were 16.6%, 6.15% and -8.83%, respectively.
The corresponding values for `Cc1ccc(-n2ccn3c(=O)n(Cc4ccc(Cl)cc4)nc3c2=O)cc1C` are 1.49%, 0.66% and -5.42%.
For the compound `CCOc1ccc(-n2ccn3c(SCC(=O)c4cccc(Cl)c4)nnc3c2=O)cc1`, the Inhibition is 10.21% in the assay on Klebsiella pneumoniae, 2.76% in the assay on Candida albicans and -7.79% with Cryptococcus neoformans.
Turning to `Cc1ccc(-n2ccn3c(=O)n(Cc4ccccc4)nc3c2=O)cc1C`, the Inhibition is recorded as -0.96% in the assay with Klebsiella pneumoniae, 0.88% in the assay with Candida albicans and -10.01% with Cryptococcus neoformans.
As to `COC(=O)c1ccc(NC(=O)Cn2nc3ccc(Sc4ccc(C)cc4)nn3c2=O)cc1`, the Inhibition is recorded as 13.07% in the assay with Klebsiella pneumoniae, 2.46% with Candida albicans and -10.13% in the assay on Cryptococcus neoformans.
The corresponding values for `COc1ccc(-c2cc3c4nn(CC(=O)Nc5ccc6c(c5)OCO6)c(=O)n4ccn3n2)cc1` are 2.73%, 15.19% and -14.04%.
The corresponding values for `Cc1ccc(C)c(NC(=O)Cn2nc3ccc(-c4ccccc4)nn3c2=O)c1` are 5.6%, 1.64% and -11.25%.
As to `CN(C(=O)Cn1nc2n(Cc3cccs3)c(=O)c3sccc3n2c1=O)c1ccccc1`, the Inhibition in the assay on Klebsiella pneumoniae is -2.89%; in the assay on Candida albicans it was 0.01%; with Cryptococcus neoformans, -9.21%.
For `CCc1ccccc1Sc1nccn2c(=O)n(CC(=O)Nc3cccc(Br)c3)nc12`, the Inhibition is 8.38% with Klebsiella pneumoniae, 2.9% with Candida albicans and -6.91% with Cryptococcus neoformans.
On the same counts, the results for `CCOc1ccc(-n2ccn3c(SCC(=O)c4ccc(F)cc4)nnc3c2=O)cc1` are 1.88%, 2.02% and -5.27%.
In the case of `O=C(CSc1nnc2c(=O)n(-c3ccccc3)ccn12)Nc1cccc(Cl)c1`, the Inhibition is 1.21% in the assay with Klebsiella pneumoniae, -0.19% in the assay on Candida albicans and -20.21% with Cryptococcus neoformans.
The corresponding values for `Cc1cccc(Cn2nc3n(CCc4ccccc4)c(=O)c4sccc4n3c2=O)c1` are 3.95%, -1.37% and -11.78%.
For the compound `CCc1ccc(N(Cc2ccccc2C)S(=O)(=O)c2cccn3c(C)nnc23)cc1`, the results for the Inhibition in the assay on Klebsiella pneumoniae, in the assay with Candida albicans and with Cryptococcus neoformans were 3.93%, 5.07% and -8.38%, respectively.
On the same counts, the results for `Cc1ccc(CNC(=O)c2ccc3nn(CC(=O)Nc4ccc(C(F)(F)F)cc4)c(=O)n3c2)cc1` are 8.75%, 7.7% and -15.23%.

One may read the Inhibition as the change of the read-out against control, counted positive when it falls.
